Screening data deposited in PubChem by National Center for Advancing Translational Sciences (NCATS).
SMN2 splice up – SMN2 splice variant enhancement; HEK293 SMN2-luciferase splicing reporter, luminescence, 30-36 h; Potency, µM (top dose mostly 46.1 µM), for inactives: top-dose activity change, positive = activation, hits mostly activators; hit rate 2.8% among 210,000; also: % of control where 0% means no effect; nearly all actives have a fitted effect of over 55% in size
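HEK293 cells carry an SMN2 minigene-luciferase reporter in which exon 7 inclusion puts luciferase in frame. Cells were seeded at 2000 cells/well, attached for 10-12 hours, then exposed to compounds for 30-36 hours at 37C before ONE-Glo luminescence.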
ELG1 genotoxic – inducers of genotoxicity in HEK293T ELG1-luciferase cells; HEK293T ELG1-luciferase reporter, luminescence, 16 h; Potency, µM (series often up to 46 µM), for the others: at the highest dose activity change, positive = activation, most hits filed as activators; hit rate 1.3% among 330,000; also: % of control where 0% means no effect; nearly all actives have a fitted effect of over 60% in size
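Genotoxicity was scored as increased ELG1-luciferase reporter signal, measured by ONE-Glo luminescence (30 min, room temperature). Compound or vehicle exposure of the HEK293T reporter cells lasted 16 hr at 37°C.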
FLuc modulator – counter-screen for miR-21 project: firefly luciferase inhibitors or activators; P08659; purified FLuc, Km substrates, luminescence inhibition; Potency, µM (series often up to 57.5 µM), for the others: at the top dose activity change, negative = inhibition, usual class: inhibitors; hit rate 6.9% among 360,000; AID 588342;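 also: plate controls were vehicle for no effect and reference inhibitor for full effect; nearly all actives have a fitted effect of over 55% in size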
Target sequence (P08659 whole entry, looked up): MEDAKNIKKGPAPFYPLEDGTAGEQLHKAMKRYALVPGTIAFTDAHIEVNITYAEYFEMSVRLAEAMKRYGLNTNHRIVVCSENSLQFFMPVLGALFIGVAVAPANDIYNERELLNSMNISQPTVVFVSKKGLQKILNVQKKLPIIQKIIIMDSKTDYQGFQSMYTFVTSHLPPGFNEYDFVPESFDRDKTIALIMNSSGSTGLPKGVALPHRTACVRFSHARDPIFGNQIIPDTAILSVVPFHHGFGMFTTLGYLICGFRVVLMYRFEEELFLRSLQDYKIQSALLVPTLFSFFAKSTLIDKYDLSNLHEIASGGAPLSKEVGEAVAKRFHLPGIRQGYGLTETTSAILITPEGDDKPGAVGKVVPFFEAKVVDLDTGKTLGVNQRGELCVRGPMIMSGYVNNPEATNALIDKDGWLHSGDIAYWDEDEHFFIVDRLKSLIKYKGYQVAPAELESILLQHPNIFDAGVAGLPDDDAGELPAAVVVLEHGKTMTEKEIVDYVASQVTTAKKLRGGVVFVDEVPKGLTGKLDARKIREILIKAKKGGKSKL
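Purified P. pyralis luciferase (10nM final) with 10uM D-luciferin and 10uM ATP (Km levels) in 50mM Tris acetate pH 7.5, 10mM Mg acetate, 0.01% Tween-20, 0.05% BSA; qHTS 6-point titration, ~60 µM downward; luminescence read.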
p53 reactivation – re-activators of mutant p53. H1299 p53-A138V BP100-luciferase reporter, luminescence, 24 h. Potency, µM (doses to about 92.2 µM), inactives show top-dose activity change, positive = activation, usual class: activators. hit rate 0.063% among 320,000. AID 504706; also: % of control where 0% means no effect; nearly all actives have a fitted effect of over 45% in size
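H1299 (p53-null), stable ts p53-A138V + BP100-Luc; 1000 cells/well, Opti-MEM/10% FBS; cpd 4 pt, 1:5; 24 h, 37 deg C, 5% CO2; detection reagent 10 min RT; luminescence.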
Rab9 prom act – activates the Rab9 promoter. hit rate 2.8% among 320,000. Huh7 Rab9 promoter-luciferase reporter, luminescence, 24 h. AID 485297. Potency, µM (highest dose often 9.22 µM), inactives show at the highest dose activation, negative = inhibition, hits mostly activators; also: % of control where 0% means no effect; nearly all actives have a fitted effect of over 60% in size
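Quantitative HTS format; Huh7 Rab9-luciferase reporter cells (1500/well) receive compound 2 h post-plating, incubate 24 h at 37 °C, then get luciferase reagent for 10 min before luminescence reading.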
NPC1 promoter act – NPC1 promoter activation; Huh7 NPC1 promoter luciferase reporter, 24 h; Potency, µM (titrated, usually from 9.22 µM), for the others: at the highest dose activation, hits mostly activators; hit rate 2.4% among 320,000; AID 485313; also: % of control where 0% means no effect; nearly all actives have a fitted effect of over 60% in size
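Readout is luciferase luminescence, reflecting NPC1 promoter activation in stably transfected Huh7 cells after 24 h compound exposure at 37 °C in reduced-serum medium with 10% FBS.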
* hit, by the source's call; ? = inconclusive; . = not tested or not shown; [ ] = remark or other dose. Rows were chosen to be rich in hits. Some 7.4% of all compounds tested hit in one or more screens of this group. Calls follow the shape of the dose curve; as a rule, active = well fitted curve in the direction sought with a large enough effect; inconclusive = small, poorly fitted or top-dose-only effect, or another doubt; inactive = no such curve, though single readings can be large; an effect the other way counts as inactive or inconclusive. Potency is read from the fitted curve at half-maximal effect.

SMILES	SMN2 splice up	ELG1 genotoxic	FLuc modulator	p53 reactivation	Rab9 prom act	NPC1 promoter act
Cc1nc(SCc2ccc(OCCC(C)C)cc2)n[nH]1	?	?	21.3µM*	6.0%	?	?
Cc1cc(/C=C\c2ccccc2)nc2ccccc12	.	?	1.51µM*	22.0%	?	22.5%
Nc1c(C(=O)Nc2ccccc2)nnn1-c1ccc2c(c1)OCCO2	.	0.184µM*	0.849µM*	.	0.1µM*	0.224µM*
CC(=O)Oc1ccc2c(=O)oc(-c3ccccc3C)nc2c1	.	-0.2%	19µM*	7.9%	0.2%	-2.0%
CS(=O)(=O)Oc1ccc2c(c1)O/C(=C\C=C\c1ccccc1)C2=O	.	0.6%	7.57µM*	20.5%	-1.2%	7.4%
COCC(=O)n1nc(-c2ccc(C)cc2)nc1NCc1ccc(F)cc1	?	18.1%	-17.6%	1.3%	23.5%	15.8%
O=C(O)[C@H](Cc1c[nH]c2ccccc12)N1C(=O)c2ccccc2C1=O	-19.9%[9.22 µM]	.	.	.	.	.
CCC(=O)Oc1ccc(-c2nc3ccccc3c(=O)o2)cc1	-4.7%	.	1.69µM*	.	.	.
COc1ccc([C@H]2CC(=O)C=C(c3cccc4c3Oc3ccccc3S4)C2)cc1	.	-1.9%	0.5%	-4.4%	-1.7%	-4.5%
Cc1c(N=C2NN=C(c3ccc(Cl)cc3)CS2)c(=O)n(-c2ccccc2)n1C	-18.0%	1.0%	-14.4%	16.0%	3.6%	-1.7%
Cc1ccc2c(CN3CC(C)CC(C)C3)cc(=O)oc2c1 (centres undefined)	.	2.5%	0.8%	-1.6%	4.1%	1.1%
COc1cccc(-c2nc3c(c(SCc4ccccc4)n2)Cc2c(CO)cnc(C)c2O3)c1	.	.	0.3%	.	.	.
O=C(CNC(=O)c1ccccc1)OCC(=O)c1ccccc1Cl	.	-5.9%	-15.8%	-1.7%	-2.0%	5.7%
Cc1ccc(-c2nc3scc(CCNS(=O)(=O)c4ccc(Oc5ccccc5)cc4)n3n2)cc1	.	.	-8.3%	.	.	.
O=C(O)C1CCN(C(=O)COc2ccc3c4c(c(=O)oc3c2)CCCC4)CC1	.	1.8%	-21.1%	.	-6.7%	-0.5%
Cc1cccnc1NC(=S)NCCc1ccccc1	?	?	16.9µM*	-6.2%	?	23.5%
CCOC(=O)C1(Cc2cccc(Cl)c2)CCCN(C(=O)c2c(CC)noc2C)C1 (centres undefined)	.	-2.8%	-16.8%	17.9%	6.9%	-2.0%
c1ccc(-c2csc(Nc3nc(N4CCOCC4)nc(N4CCOCC4)n3)n2)cc1	-13.8%	0.9%	3.3%	3.9%	-9.0%	-5.0%
Cc1cc(C(=O)OCC(=O)Nc2c(F)cccc2F)c(C)n1-c1ccccc1	-6.3%	15.6%	10.7µM*	7.4%	25.4%	24.4%
CCOc1ccc(NC(=O)c2cc3c(C)nn(-c4ccccc4)c3s2)cc1	11.1%	.	5.7%	.	.	.
Cc1nnc(NC(=O)C2=COCCO2)s1	.	?	-2.2%	13.7%	17.2%	10.9%
CN(C)c1ccc(N=Nc2ccccc2C(=O)OCC(=O)N(C)c2ccccc2)cc1	?	-1.8%	1.35µM*	?	22.6%	24.3%
O=C(CN1CCCC1)Nc1ccc(NC(=O)Nc2ccccc2Cl)cc1	18.6%	?	21.3µM*	?	19.1%	15.6%
COc1ccc(C(=O)Nc2ccccc2C(=O)Nc2cccc(C)n2)cc1	.	4.0%	5.36µM*	.	26.3%	?
CCCCc1nnc(NC(=O)C2CCCO2)s1 (centres undefined)	35.5µM*	14.8%	-2.3%[2.3 µM]	?	28.2%	10.7%
COc1ccc(C(=O)/C=C(\N)C(F)(F)F)c(O)c1	1.8%	-1.4%	10.7µM*	0.2%	-7.2%	0.4%
C[n+]1c(/C=C/c2ccc(O)cc2)ccc2ccccc21	.	2.7%	13.5µM*	?	-2.1%	-7.2%
O=C(Nc1ccc(O)cc1)c1ccc(NC(=O)c2cccs2)cc1	.	?	?	17.4%	?	?
